Reference: the supplement of paper PMC13380429
A number with no mark means an inactive call.

test system: Vero E6 infected with SARS-CoV-2; assay: inhibition of SARS-CoV-2 cytopathic effect; higher = more antiviral protection, active = above 15; settings: 10000 nM; 48 h

Row | Compound | inhibition of SARS-CoV-2 cytopathic effect
1 | Cn1c(CNc2ccc(C(=N)N)cc2)nc2cc(C(=O)N(CCC(=O)O)c3ccccn3)ccc21 [dabigatran] | 3.34%
2 | COC(=O)N/N=C/c1c[n+]([O-])c2ccccc2[n+]1[O-] [carbadox] | 0.87%
3 | Clc1ccc2nsnc2c1NC1=NCCN1 [tizanidine] | 0.03%
4 | COc1cc2c(NC3CCN(C)CC3)nc(N3CCCN(C)CC3)nc2cc1OCCCN(C)C | 4.51%
5 | C/C=C1/[C@H](O[C@@H]2O[C@H](CO)[C@@H](O)[C@H](O)[C@H]2O)OC=C(C(=O)OC)[C@H]1CC(=O)OCCc1ccc(O)c(O)c1 [oleuropein] | 0.52%
6 | CS(=O)(=O)c1ccc(Oc2cc(F)cc(C#N)c2)c2c1[C@H](O)C(F)(F)C2 | 0.01%
7 | FC(F)(F)Oc1ccc2nc(-c3ccc(OCCOCCOc4ccc(-c5nc6ccc(OC(F)(F)F)cc6[nH]5)nc4)cn3)[nH]c2c1 | -6.61%
8 | O=C(NN1C(=O)[C@@H]2[C@@H]3C=C[C@@H]([C@H]4C[C@@H]34)[C@@H]2C1=O)c1ccc(C(F)(F)F)cc1 [tecovirimat] | -0.46%
9 | C=C1CC[C@H](O)C/C1=C/C=C1\CCC[C@]2(C)[C@@H]([C@H](C)CCCC(C)(C)O)CC[C@@H]12 [calcifediol] | 0.11%
10 | CCNC(=O)CC[C@H](N)C(=O)O [L-theanine] | -0.81%
11 | COc1ccc(CC(C)NCC(O)c2ccc(O)c(NC=O)c2)cc1 (stereo not given) [formoterol] | 10.8%
12 | CNC(=O)[C@@H](Cc1ccccc1)N(C)C(=O)[C@@H](Cc1ccc2ccccc2c1)N(C)C(=O)/C=C/CC(C)(C)N [tabimorelin] | 0.56%
13 | CC(C)OC(=O)CNC(=O)[C@H](CS)NC(=O)CC[C@H](N)C(=O)O [glutathione-monoisopropyl-ester] | 2.32%
14 | COc1cn(-c2ccc(-n3cccn3)cc2F)nc(-c2ccnn2-c2ccccc2)c1=O | 0.75%
15 | S=C(S)N1CCCC1 [pyrrolidine-dithiocarbamate] | 24.8% (active)
16 | O[C@H]1CC[C@H](Nc2ncc3nc(Nc4c(F)cc(F)cc4F)n([C@H]4CCOC4)c3n2)CC1 | -3.68%
17 | COc1ccccc1C(=O)Nc1cccc(NC(=O)c2cccc(C)c2)c1 | 1.77%
18 | CN(C)CC(c1ccc(O)cc1)C1(O)CCCCC1 (stereo not given) [desvenlafaxine] | 0.99%
19 | CC(C)NC(=O)N1CC[C@H](NC2=Nc3cc(F)ccc3N(CC(F)F)c3ccc(Cl)cc32)C1 | -0.57%
20 | [O-][n+]1ccccc1[S-].[O-][n+]1ccccc1[S-].[Zn+2] [pyrithione-zinc] | -21.9%

Row | Compound | inhibition of SARS-CoV-2 cytopathic effect
21 | CCOc1cc([C@@H](CS(C)(=O)=O)N2C(=O)c3cccc(NC(C)=O)c3C2=O)ccc1OC [apremilast] | -2.14%
22 | C/C=C/c1cc(OC)c(OC)cc1OC [alpha-asarone] | -0.33%
23 | CN(C)CC[C@H](CSc1ccccc1)Nc1ccc(S(=O)(=O)NC(=O)c2ccc(N3CCN(Cc4ccccc4-c4ccc(Cl)cc4)CC3)cc2)cc1[N+](=O)[O-] | -20.2%
24 | CC(C)(C)NCC(O)c1cc(O)cc(O)c1 (stereo not given) | -0.76%
25 | C[C@]12CC[C@H]3[C@@H](CC[C@@]45O[C@@H]4C(O)=C(C#N)C[C@]35C)[C@@H]1CC[C@@H]2O [trilostane] | 2.15%
26 | O=C1CN(/N=C/c2ccc(-c3ccc([N+](=O)[O-])cc3)o2)C(=O)N1 [dantrolene] | 1.97%
27 | CCCCn1c(-c2ccccc2)nc(-c2ccccc2)c1CN(Cc1ccc2c(c1)OCO2)Cc1ccc2c(c1)OCO2 | 5.96%
28 | CC(CN1c2ccccc2Sc2ccccc21)N(C)C (stereo not given) [promethazine] | 3.03%
29 | C=CC(=O)Nc1cccc(Oc2nc(Nc3ccc(N4CCN(C)CC4)cc3OC)ncc2Cl)c1 | -11.8%
30 | Cc1onc(-c2ccccc2Cl)c1C(=O)N[C@@H]1C(=O)N2[C@@H]1SC(C)(C)[C@@H]2C(=O)O [cloxacillin] | 1.27%
31 | CCCCCCCCCCCCCCCCCCCCCCCCC(=O)O [pentacosanoic-acid] | -2.38%
32 | Cc1cc(C)nc(NS(=O)(=O)c2ccc(NC(=S)NC(=O)COc3ccc(Br)cc3Cl)cc2)n1 | 0.9%
33 | CC(=O)Oc1cc2c(s1)CCN(C(C(=O)C1CC1)c1ccccc1F)C2 (stereo not given) [prasugrel] | -0.82%
34 | CN1CCN(CCCN2c3ccccc3Sc3ccc(S(=O)(=O)N(C)C)cc32)CC1 [thioproperazine] | 1.7%
35 | CCCCCCCCCCCC[N+](C)(C)CCOc1ccccc1 [domiphen] | -8.43%
36 | COC[C@H]1OC(=O)c2coc3c2[C@@]1(C)C1=C(C3=O)[C@@H]2CCC(=O)[C@@]2(C)C[C@H]1OC(C)=O [wortmannin] | -2.83%
37 | O=C1O[C@H]([C@@H](O)CO)C(O)=C1O | -1.51%
38 | Oc1ccc2c3c1O[C@H]1c4[nH]c5ccccc5c4C[C@@]4(O)[C@@H](C2)N(CC2CC2)CC[C@]314 [naltrindole] | -3.58%
39 | Cc1ccc2c(=O)c3ccccc3n(CCCN)c2c1C | -13.1%
40 | CNCCN(C)Cc1c[nH]nc1-c1ccc(O[C@H]2C[C@H](OCCC3CCOCC3)C2)cc1 | 1.7%
